# Data as given in PubChem BioAssay (Tox21).
# A number with no mark means an inactive call. Records with an inconclusive call do not appear. Where a call stands in place of a potency, no number is given. Active and inactive are the calls of the source. Unless noted, calls come from the whole dose curve; as a rule, active = well fitted curve in the direction sought with a large enough effect in the repeat runs; inconclusive = weak or mixed curves; inactive = no such curve, though single readings can be large; an effect the other way counts as inactive or inconclusive.
# Columns and labels:
# [1] = qHTS assay to identify small molecule antagonists of the estrogen related receptor (ERR) signaling pathway - cell viability counter screen (AID 1224818); note: potency is the fitted concentration of half-maximal effect;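 note: viability measured after 17.5 h of compound exposure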
# Outline: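 In the same ERR cell assay, compound-treated wells (17.5 h, 37 C) were multiplexed with a fluorogenic viability reagent, CellTiter-Fluor, read after 30 min to flag cytotoxic substances.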
# [2] = qHTS assay to identify small molecule antagonists of the estrogen related receptor (ERR) signaling pathway (AID 1224819; note: nearly all actives have a fitted effect of over 50% in size; note: potency is the fitted concentration of half-maximal effect)
# Outline: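 qHTS in ERR cells, 2,000/well, 1536 format. Cpd (DMSO) added after 6 h settle, 18 h 37 C. One-Glo luminescence, 30 min RT.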
# [3] = qHTS assay to identify small molecule agonists of the estrogen related receptor (ERR) signaling pathway (AID 1224820)
# Outline: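 Cells: ERR line from NTP, 2,000/well. Pre-incubation 6 h, 37 C/5% CO2. Compound (DMSO) pin transfer, 18 h 37 C. One-Glo, 30 min RT, luminescence.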
# [4] = qHTS assay to identify small molecule antagonists of the estrogen related receptor signaling pathway with the pleiotropic PPARgamma coactivator (PGC) cell viability counter screen (AID 1224822; note: potency is the fitted concentration of half-maximal effect)
# Outline: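 Compounds in DMSO, with positive and negative controls, were applied to PGC/ERR cells (2,000/well) and left 17.5 h at 37 C before CellTiter-Fluor detection.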
# [5] = qHTS assay to identify small molecule agonists of the estrogen related receptor signaling pathway with the pleiotropic PPARgamma coactivator (PGC) (AID 1224823)
# Outline: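 Steps: plate PGC/ERR cells at 2,000 cells/well; incubate 6 h, 37 C/5% CO2; pin-transfer compounds (DMSO); incubate 18 h, 37 C; add One-Glo; 30 min RT; read luminescence.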
# [6] = tested on: estrogen-related receptor alpha (ERRalpha) with PGC-1alpha coactivator, human; experiment: qHTS assay to identify small molecule antagonists of the estrogen related receptor signaling pathway with the pleiotropic PPARgamma coactivator (PGC) (AID 1224821; calls by dose curve;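 note: series mostly up to about 46 µM; lower luminescence signal means antagonism of PGC/ERR signalling; nearly all actives have a fitted effect of over 50% in size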)
# Outline: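 Luminescent read-out (One-Glo, 30 min at room temperature) following 18 h treatment of PGC/ERR cells at 37 C with compounds delivered in DMSO. Cells had settled 6 h at 37 C/5% CO2 before dosing.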
# [7] = qHTS assay for small molecule agonists of the p53 signaling pathway (AID 651631; calls by dose curve; note: nearly all actives have a fitted effect of over 15% in size)
# Outline: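 Read-out is beta-lactamase FRET fluorescence measured 2 h after substrate addition at room temperature, in HCT-116 cells with a p53 response element-driven reporter exposed to compounds for 16 h at 37 °C.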
# [8] = qHTS assay for small molecules that induce genotoxicity in human embryonic kidney cells expressing luciferase-tagged ATAD5 (AID 651632); note: nearly all actives have a fitted effect of over 15% in size
# Outline: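 Reporter cells (HEK293T) express luciferase-tagged ATAD5, a protein that accumulates after DNA damage. Treat 16 hr at 37C/5% CO2, add Amplite, wait 30 min at RT, and read luminescence.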
# [9] = qHTS assay for small molecule agonists of the p53 signaling pathway - cell viability (AID 651633; calls by dose curve;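 note: p53RE-bla HCT reporter cells with a stable beta-lactamase p53 reporter; series mostly up to about 83 µM; nearly all actives have a fitted effect of over 30% in size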)
# Outline: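 p53RE-bla cells were treated with compound for 16 hours at 37 C. Cytotoxicity was then measured as CellTiter-Glo luminescence after 30 min at room temperature.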
# [10] = qHTS assay for small molecules that induce genotoxicity in human embryonic kidney cells expressing luciferase-tagged ATAD5 - cell viability (AID 651634; calls by dose curve; note: nearly all actives have a fitted effect of over 25% in size)
# Outline: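 Seeding of 2,000 HEK293T ATAD5-luciferase cells per well preceded pin-tool compound transfer. Plates sat 15.5 hr at 37C under 5% CO2, then fluorescence was read after 30 min with CellTiter-Fluor.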
# [11] = qHTS assay for small molecule disruptors of the mitochondrial membrane potential - cell viability (AID 720634; calls by dose curve;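 note: human HepG2 liver cancer cells; series mostly up to about 83 µM; nearly all actives have a fitted effect of over 20% in size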)
# Outline: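 Measuring cytotoxicity alongside mitochondrial potential, the screen quantified ATP by luminescence in HepG2 cells after 1 hr compound incubation and a 30 min room-temperature CellTiter-Glo step.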
# [12] = qHTS assay to test for compound auto fluorescence at 590 nm (red) in HepG2 cells (AID 720674)
# Outline: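 Fluorescence at 590 nm emission following 540 nm excitation was recorded from HepG2 wells one hour after compound transfer, with DMSO-only wells as vehicle and Rose Bengal sodium equivalency as the scale.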
# [13] = qHTS assay to test for compound auto fluorescence at 535 nm (green) in HepG2 cells (AID 720675)
# [14] = qHTS assay to test for compound auto fluorescence at 460 nm (blue) in HEK293 cells (AID 720678)
# Outline: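 Blue read-out at excitation 405 nm and emission 460 nm follows overnight compound exposure of HEK293 cells at 37C in 5% CO2. Activity is given as auto fluorescence equivalency to triamterene.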
# [15] = qHTS assay to test for compound auto fluorescence at 590 nm (red) in HEK293 cells (AID 720679)
# Outline: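 Red channel, Ex/Em 540/590nm; signal expressed as equivalency to Rose Bengal sodium. HEK293, 2,000 cells/well, 10% dialyzed FBS; 23 nL compound pinned after 4-5 hr attachment; overnight 37C/5% CO2 before reading.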
# [16] = qHTS assay to test for compound auto fluorescence at 460 nm (blue) in HEK293 cell free culture (AID 720681)
# Outline: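 Compounds were added to cell-free DMEM with 10% FBS and fluorescence read directly. The blue channel used 405 nm excitation and 460 nm emission, with triamterene as the reference fluorophore.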
# [17] = qHTS assay to test for compound auto fluorescence at 535 nm (green) in HEK293 cell free culture (AID 720682)
# Outline: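 Fluorescein serves as the green reference fluorophore; each compound's intrinsic emission at 535 nm (excitation 485 nm) is reported as an equivalent amount of that dye, measured in serum-containing DMEM without cells.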
# [18] = qHTS assay to test for compound auto fluorescence at 590 nm (red) in HEK293 cell free culture (AID 720683)
# Outline: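 Cell-free wells of DMEM with 10% FBS received compound, and intrinsic fluorescence was read at excitation/emission 540/590 nm. Values expressed as equivalence to Rose Bengal sodium.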
# [19] = qHTS assay to test for compound auto fluorescence at 590 nm (red) in HepG2 cell free culture (AID 720684)
# Outline: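 Compound was pinned into wells holding MEM with 10% FBS and no cells, and red fluorescence was read at Ex/Em 540/590 nm. Signal is expressed as auto fluorescence equivalency relative to Rose Bengal sodium.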
# [20] = qHTS assay to test for compound auto fluorescence at 535 nm (green) in HepG2 cell free culture (AID 720686)
# [21] = qHTS assay to test for compound auto fluorescence at 460 nm (blue) in HepG2 cells (AID 720687)
# Outline: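 HepG2 cells in MEM with 10% FBS, attached overnight at 37 C, were exposed to compound or DMSO for 1 hr at 37 C, 5% CO2. Blue fluorescence was read at 405/460 nm, with triamterene as reference fluorophore.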
# [22] = target: Glucocorticoid receptor (Homo sapiens) (UniProt P04150); experiment: qHTS assay to identify small molecule antagonists of the glucocorticoid receptor (GR) signaling pathway (AID 720692; active = well fitted inhibition curve with a large enough effect in the signal ratio in the repeat runs, not every such curve was filed as active; the % refers to the signal ratio)
# Outline: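 Dexamethasone (5 nM final) stimulated a stably integrated GRE-beta-lactamase reporter in HeLa cells during 18 h co-incubation with compounds; signal was quantified as fluorescence intensity of B/G FRET substrate after 2 h.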
# [23] = qHTS assay to identify small molecule antagonists of the glucocorticoid receptor (GR) signaling pathway - cell viability counter screen (AID 720693); note: nearly all actives have a fitted effect of over 55% in size
# [24] = qHTS assay for identifying genotoxic compounds that show differential cytotoxicity against isogenic chicken DT40 cell lines with known DNA damage response pathways - wild type cell line (AID 743012); note: potency is the fitted concentration of half-maximal effect; nearly all actives have a fitted effect of over 60% in size
# Outline: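 Using parental DT40 (300 cells/well), compounds delivered in DMSO incubate 40 h at 37 C/5% CO2. CellTiter-Glo reagent then stands 30 min at room temperature, and luminescence gives cell viability.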
# [25] = qHTS assay for identifying genotoxic compounds that show differential cytotoxicity against isogenic chicken DT40 cell lines with known DNA damage response pathways - Rev3 mutant cell line (AID 743014); note: potency is the fitted concentration of half-maximal effect; nearly all actives have a fitted effect of over 55% in size
# [26] = qHTS assay for identifying genotoxic compounds that show differential cytotoxicity against isogenic chicken DT40 cell lines with known DNA damage response pathways - Rad54/Ku70 mutant cell line (AID 743015); note: potency is the fitted concentration of half-maximal effect; nearly all actives have a fitted effect of over 60% in size
# [27] = qHTS assay to identify small molecule antagonists of the androgen receptor (AR) signaling pathway - cell viability counter screen (AID 743033; note: nearly all actives have a fitted effect of over 45% in size)
# [28] = qHTS assay to identify small molecule antagonists of the androgen receptor (AR) signaling pathway using the MDA cell line - cell viability counter screen (AID 743041; note: nearly all actives have a fitted effect of over 45% in size)
# Outline: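 MDA-kb2 AR-luc cells (MMTV-luciferase, AR/GR responsive) treated with compounds plus R1881 agonist for 16 h at 37C. CellTiter-Fluor added at 15.5 h; fluorescence read after 30 min in the same wells.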
# [29] = tested on: thyroid hormone receptor (rat, GH3 cells); experiment: qHTS assay to identify small molecule agonists of the thyroid receptor (TR) signaling pathway (AID 743066; calls by dose curve)
# [30] = target: Estrogen receptor (Homo sapiens) (UniProt P03372); experiment: qHTS assay to identify small molecule antagonists of the estrogen receptor alpha (ER-alpha) signaling pathway (AID 743069; active = well fitted curve in the direction sought with a large enough effect in the signal ratio in the repeat runs, not every such curve was filed as active; the % refers to the signal ratio)
# Outline: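 HEK293 ER-alpha-UAS-bla GripTite cells, held overnight in 2% charcoal-stripped FBS, 5,000 cells/well, preincubated 4 h, then compound plus 17beta-estradiol for 18 h at 37C. Beta-lactamase read by LiveBLAzer B/G FRET substrate, 2 h at room temperature.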
# [31] = qHTS assay to identify small molecule antagonists of the estrogen receptor alpha (ER-alpha) signaling pathway - cell viability counter screen (AID 743074; calls by dose curve;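 note: HEK293 cells carrying ER-alpha-UAS-bla reporter stimulated with 17beta-estradiol; nearly all actives have a fitted effect of over 45% in size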)
# [32] = target: Estrogen receptor (Homo sapiens) (UniProt P03372); experiment: qHTS assay to identify small molecule agonists of the estrogen receptor alpha (ER-alpha) signaling pathway (AID 743075; calls by dose curve)
# [33] = target: Estrogen receptor (Homo sapiens) (UniProt P03372); experiment: qHTS assay to identify small molecule agonists of the estrogen receptor alpha (ER-alpha) signaling pathway using the BG1 cell line (AID 743079); note: potency is the fitted concentration of half-maximal effect; nearly all actives have a fitted effect of over 20% in size
# [34] = qHTS assay to identify small molecule antagonists of the estrogen receptor alpha (ER-alpha) signaling pathway using the BG1 cell line (AID 743080; calls by dose curve;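 note: BG1 cells stimulated with 17beta-estradiol alongside compound; series mostly up to about 70 µM; nearly all actives have a fitted effect of over 25% in size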)
# Outline: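 Luminescence from a 4×ERE-luciferase reporter in BG1-Luc-4E2 cells served as read-out. Cells, pre-cultured 5 days in stripped-serum phenol-red-free medium, were exposed to compound with 17beta-estradiol co-stimulation for 21.5 h at 37 C.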
# [35] = qHTS assay to identify small molecule antagonists of the estrogen receptor alpha (ER-alpha) signaling pathway using the BG1 cell line - cell viability counter screen (AID 743081);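 note: compound given together with 17beta-estradiol as the ER stimulus; series mostly up to about 70 µM; nearly all actives have a fitted effect of over 45% in size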
# [36] = target: Aromatase (Homo sapiens) (UniProt P11511); experiment: qHTS assay to identify aromatase inhibitors (AID 743083); note: series mostly up to about 70 µM; nearly all actives have a fitted effect of over 55% in size
# [37] = qHTS assay to identify aromatase inhibitors - cell viability counter screen (AID 743084);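 note: cells stimulated with testosterone during compound exposure; nearly all actives have a fitted effect of over 55% in size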
# [38] = target: Aryl hydrocarbon receptor (Homo sapiens) (UniProt P35869); experiment: qHTS assay to identify small molecule that activate the aryl hydrocarbon receptor (AhR) signaling pathway (AID 743085);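 note: HG2L7.5c1 human HepG2 liver cells with stably integrated DRE-driven firefly reporter; series mostly up to about 70 µM; nearly all actives have a fitted effect of over 15% in size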
# Outline: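 Cell line HG2L7.5c1 (human hepatoma, 20× DRE-luc). Plated, 5 h 37C, compound/DMSO added, 24 h 37C. CellTiter-Fluor 30 min 37C → fluorescence; then ONE-Glo 30 min RT → luminescence.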
# [39] = qHTS assay to identify small molecule that activate the aryl hydrocarbon receptor (AhR) signaling pathway - cell viability counter screen (AID 743086)
# Outline: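 HepG2-AhR-luc (HG2L7.5c1) cells, 4000/well, treated 24 h at 37 C with compound; viability measured as CellTiter-Fluor fluorescence after 30 min in the same wells as the luciferase read.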
# [40] = target: Peroxisome proliferator-activated receptor gamma (Homo sapiens) (UniProt P37231); experiment: qHTS assay to identify small molecule agonists of the peroxisome proliferator-activated receptor gamma (PPARg) signaling pathway (AID 743094; active = well fitted activation curve with a large enough effect in the signal ratio in the repeat runs, not every such curve was filed as active; the % refers to the signal ratio)
# Outline: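 Following 5 h plating at 37C, PPARg-bla HEK293H cells receive compound or DMSO for 17 h; fluorescence intensity is recorded after LiveBLAzer B/G loading for 1 h at room temperature.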
# [41] = target: Nuclear receptor subfamily 1 group I member 2 (Homo sapiens) (UniProt O75469); experiment: CYP3A4 induction through human pregnane X receptor (PXR) by small molecules, qHTS assay (AID 1346984); note: nearly all actives have a fitted effect of over 40% in size
# Outline: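 qHTS, concentration-response format: HepG2 DPX-2 line, PXR/CYP3A4-luc. Exposure 24 h, 37C. Substrate Luciferin-IPA 3uM final, 3 h. Detection One-Glo, 30 min RT.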
# Estrogen receptor (Homo sapiens), sequence (P03372 whole entry, looked up): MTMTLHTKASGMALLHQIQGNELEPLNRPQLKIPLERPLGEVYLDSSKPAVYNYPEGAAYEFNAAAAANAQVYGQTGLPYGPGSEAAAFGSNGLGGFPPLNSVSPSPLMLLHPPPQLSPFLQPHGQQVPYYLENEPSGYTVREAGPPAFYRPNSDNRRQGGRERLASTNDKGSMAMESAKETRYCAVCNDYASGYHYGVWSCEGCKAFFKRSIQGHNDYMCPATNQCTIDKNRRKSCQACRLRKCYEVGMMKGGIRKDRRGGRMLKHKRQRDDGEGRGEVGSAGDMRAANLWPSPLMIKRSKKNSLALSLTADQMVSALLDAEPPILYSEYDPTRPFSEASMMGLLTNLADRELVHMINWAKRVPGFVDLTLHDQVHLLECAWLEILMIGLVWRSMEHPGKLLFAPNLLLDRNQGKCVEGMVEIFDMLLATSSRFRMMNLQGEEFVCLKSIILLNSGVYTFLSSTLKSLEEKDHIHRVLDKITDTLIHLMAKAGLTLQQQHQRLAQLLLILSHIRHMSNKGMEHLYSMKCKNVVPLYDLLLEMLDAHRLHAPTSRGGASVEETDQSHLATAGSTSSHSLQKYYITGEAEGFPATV
# Aryl hydrocarbon receptor (Homo sapiens), sequence (P35869 whole entry, looked up): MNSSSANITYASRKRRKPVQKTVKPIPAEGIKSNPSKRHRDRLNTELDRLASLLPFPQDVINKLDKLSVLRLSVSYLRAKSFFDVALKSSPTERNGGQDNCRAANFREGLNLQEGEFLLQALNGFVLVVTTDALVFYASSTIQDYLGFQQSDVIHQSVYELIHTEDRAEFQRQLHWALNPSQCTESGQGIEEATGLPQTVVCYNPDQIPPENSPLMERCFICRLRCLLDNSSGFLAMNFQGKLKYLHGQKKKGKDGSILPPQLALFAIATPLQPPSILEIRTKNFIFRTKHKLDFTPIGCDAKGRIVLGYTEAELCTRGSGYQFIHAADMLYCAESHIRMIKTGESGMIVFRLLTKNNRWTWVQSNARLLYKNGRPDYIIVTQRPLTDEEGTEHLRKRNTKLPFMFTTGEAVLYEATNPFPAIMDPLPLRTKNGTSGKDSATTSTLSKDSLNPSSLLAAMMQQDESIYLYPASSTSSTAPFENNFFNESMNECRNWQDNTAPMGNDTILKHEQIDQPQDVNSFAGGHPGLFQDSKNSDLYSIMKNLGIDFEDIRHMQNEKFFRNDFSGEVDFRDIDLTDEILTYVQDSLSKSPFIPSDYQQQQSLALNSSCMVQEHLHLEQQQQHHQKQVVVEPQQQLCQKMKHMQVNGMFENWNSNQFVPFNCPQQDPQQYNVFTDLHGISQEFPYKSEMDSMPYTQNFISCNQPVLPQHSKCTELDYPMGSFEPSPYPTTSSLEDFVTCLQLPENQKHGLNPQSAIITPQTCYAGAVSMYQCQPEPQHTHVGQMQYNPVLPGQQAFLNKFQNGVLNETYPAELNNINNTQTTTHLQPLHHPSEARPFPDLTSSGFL
# Aromatase (Homo sapiens), sequence (P11511 whole entry, looked up): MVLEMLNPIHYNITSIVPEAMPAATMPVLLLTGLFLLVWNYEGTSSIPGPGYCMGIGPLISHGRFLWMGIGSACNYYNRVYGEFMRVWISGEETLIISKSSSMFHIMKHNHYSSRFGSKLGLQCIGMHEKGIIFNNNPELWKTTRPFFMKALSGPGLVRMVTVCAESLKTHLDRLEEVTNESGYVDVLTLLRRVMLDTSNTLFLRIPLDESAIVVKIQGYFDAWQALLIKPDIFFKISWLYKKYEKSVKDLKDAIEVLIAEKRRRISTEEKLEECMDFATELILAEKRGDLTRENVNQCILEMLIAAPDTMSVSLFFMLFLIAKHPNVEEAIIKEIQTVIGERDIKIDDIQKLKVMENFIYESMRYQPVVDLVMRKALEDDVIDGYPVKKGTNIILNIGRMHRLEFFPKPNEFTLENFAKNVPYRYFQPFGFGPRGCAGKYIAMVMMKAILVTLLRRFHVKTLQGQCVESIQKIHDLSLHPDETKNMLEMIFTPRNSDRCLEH
# Peroxisome proliferator-activated receptor gamma (Homo sapiens), sequence (P37231 whole entry, looked up): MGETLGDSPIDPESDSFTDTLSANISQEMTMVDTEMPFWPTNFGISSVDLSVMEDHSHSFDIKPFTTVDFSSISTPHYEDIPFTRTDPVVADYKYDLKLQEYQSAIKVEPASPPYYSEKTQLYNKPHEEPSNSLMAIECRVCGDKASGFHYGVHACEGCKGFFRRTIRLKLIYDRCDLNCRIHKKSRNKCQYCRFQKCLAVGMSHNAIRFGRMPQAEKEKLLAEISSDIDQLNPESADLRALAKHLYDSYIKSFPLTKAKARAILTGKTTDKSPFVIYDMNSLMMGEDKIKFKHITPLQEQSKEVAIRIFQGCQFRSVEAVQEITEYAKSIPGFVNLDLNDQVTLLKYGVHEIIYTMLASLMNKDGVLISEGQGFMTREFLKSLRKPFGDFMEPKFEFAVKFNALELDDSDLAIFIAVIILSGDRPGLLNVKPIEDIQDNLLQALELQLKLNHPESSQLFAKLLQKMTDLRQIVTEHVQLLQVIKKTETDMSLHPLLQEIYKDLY
# Glucocorticoid receptor (Homo sapiens), sequence (P04150 whole entry, looked up): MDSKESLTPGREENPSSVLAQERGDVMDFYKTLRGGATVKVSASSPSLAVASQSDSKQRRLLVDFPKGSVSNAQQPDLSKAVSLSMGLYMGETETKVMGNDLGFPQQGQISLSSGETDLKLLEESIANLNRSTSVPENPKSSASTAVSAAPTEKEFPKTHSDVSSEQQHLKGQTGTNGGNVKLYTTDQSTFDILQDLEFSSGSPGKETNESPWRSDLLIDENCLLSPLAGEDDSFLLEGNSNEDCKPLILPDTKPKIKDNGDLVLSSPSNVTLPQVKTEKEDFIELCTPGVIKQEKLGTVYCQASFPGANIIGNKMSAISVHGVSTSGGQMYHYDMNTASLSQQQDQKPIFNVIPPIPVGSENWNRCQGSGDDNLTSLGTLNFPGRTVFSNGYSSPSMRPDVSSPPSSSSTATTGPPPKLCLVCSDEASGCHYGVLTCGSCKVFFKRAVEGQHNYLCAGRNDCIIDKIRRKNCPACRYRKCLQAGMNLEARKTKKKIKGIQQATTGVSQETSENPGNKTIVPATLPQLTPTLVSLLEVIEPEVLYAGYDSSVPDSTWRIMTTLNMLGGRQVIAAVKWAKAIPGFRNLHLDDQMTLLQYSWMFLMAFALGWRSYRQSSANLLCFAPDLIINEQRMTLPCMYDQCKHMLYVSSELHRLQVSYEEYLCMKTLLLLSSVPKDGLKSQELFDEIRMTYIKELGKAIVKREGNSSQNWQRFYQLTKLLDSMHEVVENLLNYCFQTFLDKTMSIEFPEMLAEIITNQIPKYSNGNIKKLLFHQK
smiles,measurement,setting,value
CNc1ccc2oc(C[C@H]3O[C@@]4(CC[C@H]3C)O[C@H]([C@H](C)C(=O)c3ccc[nH]3)[C@H](C)C[C@H]4C)nc2c1C(=O)O,Potency,[1],10.6 µM (active)
same,Potency,[2],2.37 µM (active)
same,Potency,[3],inactive
same,Potency,[4],9.44 µM (active)
same,Potency,[5],inactive
[Cl-].[Cl][Pt].[NH2-].[NH2-].c1ccncc1,Potency,[1],inactive
same,Potency,[4],inactive
CN1CC[C@@]2(C)c3cc(OC(=O)Nc4ccccc4)ccc3N(C)[C@@H]12,Potency,[1],inactive
same,Potency,[2],inactive
same,Potency,[6],inactive
same,Potency,[5],inactive
c1ccc2cc(CC3=NCCN3)ccc2c1,Potency,[1],inactive
same,Potency,[4],inactive
CC(C)NC(C)Cc1ccc(I)cc1 (stereo not drawn),Potency,[7],inactive
same,Potency,[8],inactive
same,Potency,[9],inactive
same,Potency,[10],inactive
same,Potency,[11],inactive
same,outcome,[12],inactive
same,Potency,[13],inactive
same,Potency,[14],inactive
same,outcome,[15],inactive
same,Potency,[16],inactive
same,Potency,[17],inactive
same,outcome,[18],inactive
same,outcome,[19],inactive
same,Potency,[20],inactive
same,Potency,[21],inactive
same,Potency,[22],inactive
same,Potency,[23],inactive
same,Potency,[24],26.6 µM (active)
same,Potency,[25],1.68 µM (active)
same,Potency,[26],13.3 µM (active)
same,Potency,[27],inactive
same,Potency,[28],inactive
same,Potency,[29],inactive
same,Potency,[30],inactive
same,Potency,[31],inactive
same,Potency,[32],inactive
same,Potency,[33],21.1 µM (active)
same,Potency,[34],inactive
same,Potency,[35],inactive
same,Potency,[36],inactive
same,Potency,[37],inactive
same,Potency,[38],inactive
same,Potency,[39],inactive
same,Potency,[40],inactive
same,Potency,[1],inactive
same,Potency,[2],inactive
same,Potency,[6],inactive
same,Potency,[4],inactive
same,Potency,[5],inactive
same,Potency,[41],inactive
CC(=O)[C@H]1CCC2C3CC[C@H]4C[C@H](O)CC[C@]4(C)C3CC[C@@]21C (stereo partly drawn),Potency,[1],inactive
same,Potency,[3],inactive
same,Potency,[6],inactive
same,Potency,[4],inactive
same,Potency,[5],inactive
